Results reported in PubChem BioAssay.
Activity calls are given as the source filed them.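 The calls were made as follows, unless noted: active = normalized viability below 100% at a tested concentration; inactive = the rest.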 *1 amine or outer side, *2 acyl side, *3 side chain or, on linkers, in order; H or OH if unused. Where a SMILES comes first, the peptide text is derived from it. Bridges are numbered along the chain shown (N, C = ends). [ ]: non-standard residue; d: D form. The star is where a group is joined. ξ: configuration not given here. pTerphenylCO(4''-OnC5H11) = CCCCCOc1ccc(-c2ccc(-c3ccc(C(=O)*)cc3)cc2)cc1; ξOrn(4,5-diOH) = O=C(C(CC(O)C(O)N[*:3])N[*:1])[*:2]; ξhTyr(βξ-OH,γξ-OH) = NC(C(=O)O)C(O)C(O)c1ccc(O)cc1; ξPro(3ξ-OH,4ξ-Me) = CC1CNC(C(=O)O)C1O; Hyp = O=C(O)[CH]1C[CH](O)CN1

Assays:
[1] = viability loss with induced miR-34 in A549 – imaging, A549 dox-inducible miR-34, nuclei and caspase counts, primary screen (AID 1347080;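 active = compounds whose cell count with miR-34 switched on is under 0.7 times the count with it off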); details: A549 miR-34 inducible, Hoechst nuclei count, 48 h
[2] = MELAS cybrid and Rieske KO viability enhancers – cell-based, MELAS cybrids, Rieske KO mouse fibroblasts, CellTiter-Glo, primary screen (AID 1508586;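 active = mean z-score across replicates of 1.96 or higher in either the MELAS or the Rieske mutant cell line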;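 also: z relative to plate mean and SD of compound and empty wells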); details: low glucose
[3] = drug combination growth inhibition, ovarian cancer – cell-based, oncology-focused library, rucaparib conditional, profiling panel (AID 1508598); details: patient-derived ovarian cancer cells, CellTiter-Glo viability, 144 h, stronger effect = lower value
[4] = stronger effect = lower value, cell number ratio, induced over uninduced
[5] = measured here: relative caspase fold change +Dox/-Dox
[6] = measured here: total cells with miR-34 induction, stronger effect = lower value
[7] = measured here: total cells without miR-34 induction
[8] = MELAS cybrid survival, CellTiter-Glo 48 h, stronger effect = higher value
[9] = Rieske KO mouse fibroblast survival, CellTiter-Glo 72 h
[10] = at 0.000305 µM, OCI-C5x cells, with rucaparib 10 µM, 100% = cells with rucaparib alone
[11] = at 0.000305 µM, OCI-C5x cells, without rucaparib
[12] = at 0.000305 µM, OCI-P5x cells, with rucaparib 20 µM, 100% = cells with rucaparib alone
[13] = at 0.000305 µM, OCI-P5x cells, without rucaparib
[14] = at 0.00122 µM, OCI-C5x cells, with rucaparib 10 µM, 100% = cells with rucaparib alone
[15] = at 0.00122 µM, OCI-C5x cells, without rucaparib
[16] = at 0.00122 µM, OCI-P5x cells, with rucaparib 20 µM, 100% = cells with rucaparib alone
[17] = at 0.00122 µM, OCI-P5x cells, without rucaparib
[18] = at 0.00488 µM, OCI-C5x cells, with rucaparib 10 µM, 100% = cells with rucaparib alone
[19] = at 0.00488 µM, OCI-C5x cells, without rucaparib
[20] = at 0.00488 µM, OCI-P5x cells, with rucaparib 20 µM, 100% = cells with rucaparib alone
[21] = at 0.00488 µM, OCI-P5x cells, without rucaparib
[22] = at 0.0195 µM, OCI-C5x cells, with rucaparib 10 µM, 100% = cells with rucaparib alone
[23] = at 0.0195 µM, OCI-C5x cells, without rucaparib
[24] = at 0.0195 µM, OCI-P5x cells, with rucaparib 20 µM, 100% = cells with rucaparib alone
[25] = at 0.0195 µM, OCI-P5x cells, without rucaparib
[26] = at 0.0781 µM, OCI-C5x cells, with rucaparib 10 µM, 100% = cells with rucaparib alone
[27] = at 0.0781 µM, OCI-C5x cells, without rucaparib
[28] = at 0.0781 µM, OCI-P5x cells, with rucaparib 20 µM, 100% = cells with rucaparib alone
[29] = at 0.0781 µM, OCI-P5x cells, without rucaparib
[30] = at 0.313 µM, OCI-C5x cells, with rucaparib 10 µM, 100% = cells with rucaparib alone
[31] = at 0.313 µM, OCI-C5x cells, without rucaparib
[32] = at 0.313 µM, OCI-P5x cells, with rucaparib 20 µM, 100% = cells with rucaparib alone
[33] = at 0.313 µM, OCI-P5x cells, without rucaparib
[34] = at 1.25 µM, OCI-C5x cells, with rucaparib 10 µM, 100% = cells with rucaparib alone
[35] = at 1.25 µM, OCI-C5x cells, without rucaparib
[36] = at 1.25 µM, OCI-P5x cells, with rucaparib 20 µM, 100% = cells with rucaparib alone
[37] = at 1.25 µM, OCI-P5x cells, without rucaparib
[38] = at 5 µM, OCI-C5x cells, with rucaparib 10 µM, 100% = cells with rucaparib alone
[39] = at 5 µM, OCI-C5x cells, without rucaparib
[40] = at 5 µM, OCI-P5x cells, with rucaparib 20 µM, 100% = cells with rucaparib alone
[41] = at 5 µM, OCI-P5x cells, without rucaparib

CCOC(=O)Nc1cc(-c2ccc(C)c(NS(C)(=O)=O)c2)nn2c(C)nnc12
fold change [1, 4]: 1.01 (inactive)
fold change [1, 5]: 0.716
cell count [1, 6]: 4010
cell count [1, 7]: 3970
z-score [2, 8]: -0.585 (inactive)
z-score [2, 9]: -4.44

Cc1cc(C)c(S(=O)(=O)n2cc(C)cc2C)c(C)c1
fold change [1, 4]: 0.922 (inactive)
fold change [1, 5]: 0.448
cell count [1, 6]: 7540
cell count [1, 7]: 8180
z-score [2, 8]: -0.318 (inactive)
z-score [2, 9]: 0.313
viability [3, 10]: 109% (inactive)
viability [3, 11]: 106% (inactive)
viability [3, 12]: 102% (inactive)
viability [3, 13]: 104% (inactive)
viability [3, 14]: 121% (inactive)
viability [3, 15]: 104% (inactive)
viability [3, 16]: 97.6% (active)
viability [3, 17]: 96% (active)
viability [3, 18]: 116% (inactive)
viability [3, 19]: 101% (inactive)
viability [3, 20]: 106% (inactive)
viability [3, 21]: 101% (inactive)
viability [3, 22]: 112% (inactive)
viability [3, 23]: 94% (active)
viability [3, 24]: 105% (inactive)
viability [3, 25]: 97.2% (active)
viability [3, 26]: 128% (inactive)
viability [3, 27]: 102% (inactive)
viability [3, 28]: 99.3% (active)
viability [3, 29]: 97.7% (active)
viability [3, 30]: 122% (inactive)
viability [3, 31]: 109% (inactive)
viability [3, 32]: 101% (inactive)
viability [3, 33]: 98.8% (active)
viability [3, 34]: 113% (inactive)
viability [3, 35]: 94.4% (active)
viability [3, 36]: 106% (inactive)
viability [3, 37]: 102% (inactive)
viability [3, 38]: 122% (inactive)
viability [3, 39]: 110% (inactive)
viability [3, 40]: 101% (inactive)
viability [3, 41]: 102% (inactive)

COc1cc(C(=O)NC2CCN(C)CC2)ccc1Nc1ncc2c(n1)N(C1CCCC1)CC(F)(F)C(=O)N2C
fold change [1, 4]: 1.05 (inactive)
fold change [1, 5]: 0.442
cell count [1, 6]: 1340
cell count [1, 7]: 1280
z-score [2, 8]: -0.321 (inactive)
z-score [2, 9]: -2.73
viability [3, 10]: 103% (inactive)
viability [3, 11]: 98.4% (active)
viability [3, 12]: 95.2% (active)
viability [3, 13]: 86.9% (active)
viability [3, 14]: 97.8% (active)
viability [3, 15]: 102% (inactive)
viability [3, 16]: 99.5% (active)
viability [3, 17]: 93.6% (active)
viability [3, 18]: 111% (inactive)
viability [3, 19]: 105% (inactive)
viability [3, 20]: 89.4% (active)
viability [3, 21]: 69.2% (active)
viability [3, 22]: 73.1% (active)
viability [3, 23]: 61.3% (active)
viability [3, 24]: 68.6% (active)
viability [3, 25]: 21.8% (active)
viability [3, 26]: 64% (active)
viability [3, 27]: 42.6% (active)
viability [3, 28]: 63% (active)
viability [3, 29]: 15.8% (active)
viability [3, 30]: 39.9% (active)
viability [3, 31]: 27.3% (active)
viability [3, 32]: 70.3% (active)
viability [3, 33]: 15.5% (active)
viability [3, 34]: 31% (active)
viability [3, 35]: 19.6% (active)
viability [3, 36]: 66.4% (active)
viability [3, 37]: 17.5% (active)
viability [3, 38]: 25.7% (active)
viability [3, 39]: 19.7% (active)
viability [3, 40]: 53.1% (active)
viability [3, 41]: 17.9% (active)

CC(NC(=O)C(O)c1cc(F)cc(F)c1)C(=O)NC1C(=O)N(C)c2ccccc2-c2ccccc21 (stereo unspecified)
fold change [1, 4]: 0.896 (inactive)
fold change [1, 5]: 0.875
cell count [1, 6]: 8040
cell count [1, 7]: 8970
z-score [2, 8]: -0.323 (inactive)
z-score [2, 9]: 1.18

COc1ccccc1-c1cc(Nc2cccc(CS(N)(=O)=O)c2)ncn1
fold change [1, 4]: 0.955 (inactive)
fold change [1, 5]: 0.462
cell count [1, 6]: 3900
cell count [1, 7]: 4080
z-score [2, 8]: -0.3 (inactive)
z-score [2, 9]: -1.46
viability [3, 10]: 125% (inactive)
viability [3, 11]: 105% (inactive)
viability [3, 12]: 92.8% (active)
viability [3, 13]: 91.1% (active)
viability [3, 14]: 122% (inactive)
viability [3, 15]: 98.9% (active)
viability [3, 16]: 96.8% (active)
viability [3, 17]: 90.1% (active)
viability [3, 18]: 127% (inactive)
viability [3, 19]: 107% (inactive)
viability [3, 20]: 103% (inactive)
viability [3, 21]: 95.2% (active)
viability [3, 22]: 126% (inactive)
viability [3, 23]: 117% (inactive)
viability [3, 24]: 103% (inactive)
viability [3, 25]: 97.6% (active)
viability [3, 26]: 126% (inactive)
viability [3, 27]: 115% (inactive)
viability [3, 28]: 100% (inactive)
viability [3, 29]: 102% (inactive)
viability [3, 30]: 111% (inactive)
viability [3, 31]: 102% (inactive)
viability [3, 32]: 93.6% (active)
viability [3, 33]: 99.6% (active)
viability [3, 34]: 125% (inactive)
viability [3, 35]: 110% (inactive)
viability [3, 36]: 91.1% (active)
viability [3, 37]: 94.8% (active)
viability [3, 38]: 105% (inactive)
viability [3, 39]: 99.7% (active)
viability [3, 40]: 64.2% (active)
viability [3, 41]: 74.8% (active)

CCN1CCN(Cc2ccc(-c3cc4c(NC(C)c5ccccc5)ncnc4[nH]3)cc2)CC1 (stereo unspecified)
fold change [1, 4]: 1.04 (inactive)
fold change [1, 5]: 0.932
cell count [1, 6]: 3430
cell count [1, 7]: 3280
z-score [2, 8]: -0.0772 (inactive)
z-score [2, 9]: 0.518

C=C1C(=O)OC2C=C(C)CCC=C(C)CCC12 (stereo unspecified)
fold change [1, 4]: 0.92 (inactive)
fold change [1, 5]: 0.847
cell count [1, 6]: 7130
cell count [1, 7]: 7760
z-score [2, 8]: -0.398 (inactive)
z-score [2, 9]: -0.0875

O=C(Nc1cccc(Cl)c1)c1ccccn1
fold change [1, 4]: 0.981 (inactive)
fold change [1, 5]: 0.991
cell count [1, 6]: 7550
cell count [1, 7]: 7700
z-score [2, 8]: 0.406 (inactive)
z-score [2, 9]: -0.326

C=C1C(=O)OC2C1CCC(C)=CCC[C@@]1(C)OC21 (stereo partly specified)
fold change [1, 4]: 0.965 (inactive)
fold change [1, 5]: 0.646
cell count [1, 6]: 8720
cell count [1, 7]: 9040
z-score [2, 8]: 0.936 (inactive)
z-score [2, 9]: -0.281

CCCCCOc1ccc(-c2ccc(-c3ccc(C(=O)NC4CC(O)C(O)NC(=O)C5C(O)C(C)CN5C(=O)C(C(C)O)NC(=O)C(C(O)C(O)c5ccc(O)cc5)NC(=O)C5CC(O)CN5C(=O)C(C(C)O)NC4=O)cc3)cc2)cc1 (stereo not drawn) ({pTerphenylCO(4''-OnC5H11)}-[ξOrn(4,5-diOH)]T[Hyp][ξhTyr(βξ-OH,γξ-OH)]T[ξPro(3ξ-OH,4ξ-Me)]; lactam 1-C; configuration not given here)
fold change [1, 4]: 0.963 (inactive)
fold change [1, 5]: 0.515
cell count [1, 6]: 5590
cell count [1, 7]: 5810
z-score [2, 8]: 0.0456 (inactive)
z-score [2, 9]: -0.136
